This is an account of results in PubChem BioAssay AID602281 (The Scripps Research Institute Molecular Screening Center, 2012).

Screen size: about 360,000 compounds; about 2,900 (0.81%) were called active. The sample holds actives, similar compounds and a random draw of the others, so the mix is not that of the screen.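 How the source made its calls: active means inhibition above the mean inhibition across every tested compound plus 3 SD (cut at about 22% in these data); inactive means the rest.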

Sequence of Perilipin-5 (Homo sapiens) + 1-acylglycerol-3-phosphate O-acyltransferase ABHD5 (Homo sapiens) (Q00G26 whole entry, looked up): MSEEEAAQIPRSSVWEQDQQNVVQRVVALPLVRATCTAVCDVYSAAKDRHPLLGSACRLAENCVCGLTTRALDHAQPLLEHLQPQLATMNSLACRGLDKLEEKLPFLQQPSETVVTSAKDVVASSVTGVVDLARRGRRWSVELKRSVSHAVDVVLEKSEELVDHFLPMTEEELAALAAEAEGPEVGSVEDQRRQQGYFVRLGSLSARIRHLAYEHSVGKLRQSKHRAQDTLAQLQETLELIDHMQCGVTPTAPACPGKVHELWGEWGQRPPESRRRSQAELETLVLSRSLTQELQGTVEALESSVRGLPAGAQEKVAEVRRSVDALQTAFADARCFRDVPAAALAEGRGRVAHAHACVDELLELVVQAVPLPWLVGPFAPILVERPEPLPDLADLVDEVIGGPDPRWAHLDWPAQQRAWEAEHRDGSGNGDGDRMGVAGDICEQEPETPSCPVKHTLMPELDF
Sequence of Perilipin-5 (Homo sapiens) + 1-acylglycerol-3-phosphate O-acyltransferase ABHD5 (Homo sapiens) (Q8WTS1 whole entry, looked up): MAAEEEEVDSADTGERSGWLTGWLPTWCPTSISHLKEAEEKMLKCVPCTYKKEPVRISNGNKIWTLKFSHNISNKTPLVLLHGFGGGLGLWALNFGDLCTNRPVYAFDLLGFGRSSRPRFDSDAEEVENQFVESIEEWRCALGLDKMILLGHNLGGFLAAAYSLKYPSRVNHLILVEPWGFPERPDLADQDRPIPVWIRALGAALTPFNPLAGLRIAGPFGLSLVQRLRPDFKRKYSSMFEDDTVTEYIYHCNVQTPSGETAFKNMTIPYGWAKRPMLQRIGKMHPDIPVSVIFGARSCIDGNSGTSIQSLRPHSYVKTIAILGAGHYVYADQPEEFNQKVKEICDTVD

The assay has as its target Perilipin-5 (Homo sapiens) + 1-acylglycerol-3-phosphate O-acyltransferase ABHD5 (Homo sapiens) (UniProt Q00G26+Q8WTS1). In words: blockers of ABHD5 binding to perilipin-5 – cell lysate, split luciferase complementation, luminescence, primary screen (AID 602281).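 Further: 0% = DMSO only wells and the 100% control is not disclosed.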 Conditions: Split G. princeps luciferase complementation, 4 h, at 4 µM, hits give high values.
With `CN(C)NC(=O)c1csnc1-c1c(Cl)cccc1Cl`, the inhibition was -5.5% (inactive).
Turning to `Fc1ccc(N2N=C(c3cccs3)CC2c2ccco2)c(F)c1` (configuration not stated), the inhibition was -11.2% (inactive).
On to `C/C(=C\c1ccccc1)C1NC(=O)c2c(sc3c2CCCC3)N1` (configuration not stated), for which the inhibition was -8.89% (inactive).
In the case of `CC1(C)CC(=O)C=C(c2cccc3c2Oc2ccccc2S3)C1`, the inhibition was -12.2% (inactive).
As for `Cc1cccc(C)c1NC(=O)C(c1ccc(C(F)(F)F)cc1)n1c(=O)c(-c2ccco2)nc2ccccc21` (configuration not stated), the inhibition is 74.7% (active).
In the case of `Cn1c(CCC(=O)OCC(=O)NCc2ccccc2Cl)nc(=O)c2ccccc21`, the inhibition is 2.53% (inactive).
For the compound `O=S(=O)(c1ccc2ccccc2c1)N1CCN(S(=O)(=O)N2CCOCC2)CC1`, the inhibition is -1.34% (inactive).
For `CC1CCN(C(=O)CCc2nnc3ccc(NCc4ccco4)nn23)CC1`, the inhibition is 7.83% (inactive).
`CCCN1CCn2c3c(c4cc(Br)ccc42)CCCC31` (configuration not stated): the inhibition is -7.51% (inactive).
Consider `NS(=O)(=O)c1ccc(NC(=O)COC(=O)C2(c3ccc(F)cc3)CCCC2)cc1`, for which the inhibition was -6.25% (inactive).
Take `Cc1ccc(-c2nnc(C)c(N3CC(C)OC(C)C3)n2)cc1` (configuration not stated): the inhibition was -1.84% (inactive).
`C[C@H](NC(=O)c1[nH]cnc1C(=O)Nc1nccs1)c1ccccc1`: the inhibition is 1.59% (inactive).
`C#CCOCCOCCOCCNc1nc(N2CCN(C(=O)CCCCCCCCCCNC(=O)Cn3cc(CCCCCN)nn3)CC2)nc(N2CCN(C(=O)CCCCCCCCCCNC(=O)[C@H](CO)n3cc(CCCSC)nn3)CC2)n1`: the inhibition was 44% (active).
Consider `CCCCCCN1CCN(C2CN(Cc3cn(CCCCCC)nn3)S(=O)(=O)C2)CC1` (configuration not stated), for which the inhibition was -2.61% (inactive).
On to `COc1ccc(/C=C/C(=O)c2ccc(NS(=O)(=O)c3ccc(C)cc3)cc2)cc1O`, for which the inhibition was 46% (active).
Take `O=C(CN1CCN(c2ccccc2F)CC1)c1ccc2c(c1)OCO2`: the inhibition is 1.72% (inactive).
With `CCCOC1CCCN(C(=O)c2cc(COc3cncc(Cl)c3)on2)C1` (configuration not stated) the figure was 1.32% (inactive).
To `O=c1[nH]c(/C=C\c2cccc(C(F)(F)F)c2)nc(O)c1[N+](=O)[O-]` belongs 42.7% (active); to `N#Cc1ccc(C2N=C(c3ccccc3)NO2)cc1` (configuration not stated), 5.57% (inactive).
Take `Cc1cccc(NC(=O)c2nc(S(=O)(=O)Cc3ccccc3)ncc2Cl)c1`: the inhibition is 72.4% (active).
As for `CCOC(=O)CCC(=O)OCC(=O)NC(C)C1CC2CCC1C2` (configuration not stated), the inhibition is -2.3% (inactive).
In the case of `CSc1sc(C(=O)NC(=O)NCc2cccnc2)c(C)c1-c1ccon1`, the inhibition is 6.42% (inactive).
For `O=C(C(Cc1ccccc1)n1cccc1)N1CCN(C2CCCCC2)CC1` (configuration not stated), the inhibition is 5.03% (inactive).
Turning to `CCc1cccc(NC(=O)CCCN2C(=O)C(c3ccccc3)Oc3cccnc32)c1` (configuration not stated), the inhibition was -1.01% (inactive).
Take `Cc1ccc(C(=O)CSc2nc3ccccc3c(=O)n2N)o1`: the inhibition is -5.64% (inactive).
To `CCc1ccccc1NC(=O)/C(=C/c1ccccc1)c1ccccc1` belongs -13.9% (inactive); to `CCN1CCN(C(=O)C2CCCN(S(=O)(=O)c3ccc(OC)c(OC)c3)C2)CC1` (configuration not stated), 7.45% (inactive).
To `CN(C)C(=O)c1ccc(NC(=O)c2ccccc2-c2ccccc2)cc1` belongs 2.67% (inactive); to `CC(C)OCCCNC(=O)CNC(=O)c1cccs1`, 3.5% (inactive).
On to `Fc1cccc(Cc2c(-c3ccc(Cl)cc3)nc3ccc(Cl)cn23)c1`, for which the inhibition is 11.5% (inactive).
`O=C(c1c(F)cccc1F)N1CCN(S(=O)(=O)c2ccc3c(c2)OCCO3)CC1`: the inhibition was -12.9% (inactive).
Regarding `CC(NC(=O)Nc1cccc([N+](=O)[O-])c1)c1ccc2c(c1)OCO2` (configuration not stated), the inhibition was 8.55% (inactive).
In the case of `Cc1cccc(CN2CCN(C3CN(Cc4cn(Cc5ccccc5F)nn4)S(=O)(=O)C3)CC2)c1` (configuration not stated), the inhibition is 5.46% (inactive).
`Brc1ccc(-c2nn[nH]n2)cc1`: the inhibition is -0.33% (inactive).
For `Cc1ccc2c(c1)C1CN(C)CCC1N2S(=O)(=O)c1ccc(Oc2ccc([N+](=O)[O-])cc2)cc1` (configuration not stated), the inhibition is 15.8% (inactive).
To `COc1ccc(-c2nnc3n2CCCCC3)cc1` belongs 2.02% (inactive).
Turning to `COc1ccccc1C(=O)c1ccccc1C(=O)c1ccccc1`, the inhibition is -6.91% (inactive).
Consider `Cc1cc(C)n(CC(O)COc2ccc(C(C)(C)C)cc2)n1` (configuration not stated), for which the inhibition was -1.93% (inactive).
On to `NC(=O)c1ccccc1N=Cc1ccc2ccccc2c1`, for which the inhibition was 2.42% (inactive).
With `O=C(COc1nsnc1N1CCOCC1)Nc1ccccc1Cl`, the inhibition is 0.63% (inactive).
With `COc1ccc(-n2cc(CN(C)Cc3n[nH]c(=O)[nH]3)c(-c3cccc(F)c3)n2)cc1` the figure was 7.9% (inactive).
With `COc1ccc(C(=O)/C=C/c2ccc(-c3ccccc3)cc2)cc1CSCC(=O)O` the figure was 14.9% (inactive); with `CCC(C(=O)NC(C)(C)C)n1c(-c2ccccc2)nc2ccccc21` (configuration not stated), 9.54% (inactive); with `CSCCC(C(=O)NC(C)(C)C)n1c(-c2ccccc2)nc2ccccc21` (configuration not stated), -13.8% (inactive).
In the case of `CC(=O)c1ccc(N=C2SCCCN2C(=O)C2CCCCC2)cc1`, the inhibition is -0.57% (inactive).
For the compound `Cc1c(CCO)sc[n+]1CC(=O)OC12CC3CC(CC(C3)C1)C2`, the inhibition is -1.3% (inactive).
As for `Cc1ccc(OCC(=O)c2cc(C)n(Cc3ccco3)c2C)c([N+](=O)[O-])n1`, the inhibition is 4.39% (inactive).
Take `COC(=O)c1ccc2nc(-c3ccc(C)cc3)c(Cc3ccc(OC)cc3C)n2c1`: the inhibition is 0.21% (inactive).
To `Nc1nc(NC(=O)/C=C/c2ccccc2)nn1-c1ccccc1` belongs 3.41% (inactive); to `Cc1cccc(C=CC(=O)c2ccc(Cl)cc2)c1`, 34.8% (active); to `O=C(NC1=CC(=O)c2ccccc2C1=O)c1ccccc1`, 84.6% (active).
Turning to `Cc1cc(-c2n[nH]c(=S)n2/N=C/C(Br)=C/c2ccccc2)n[nH]1`, the inhibition is 62.1% (active).
For the compound `N#Cc1ccccc1S(=O)(=O)N1CCN(Cc2c(O)ccc3ccccc23)CC1`, the inhibition is 27.7% (active).
To `CC1(C(=O)NCc2ccc3c(c2)OCO3)CCN1C(=O)Cc1cccc2ccccc12` (configuration not stated) belongs 0.84% (inactive).
For `Cc1cccc(NC(=O)c2ccc(OCC(=O)NCc3ccccc3)cc2)c1C`, the inhibition was -5.25% (inactive).
For `CC(=O)Oc1ccc(N(C(C)=O)S(=O)(=O)c2ccc3ccccc3c2)cc1Br`, the inhibition was 6.52% (inactive).
Consider `COc1cccc(-c2sc3ccc(OC)cc3c2-c2ccc(OCCN3CCCCC3)cc2)c1`, for which the inhibition was 14.8% (inactive).
`CCCn1c(=O)c2[nH]c(C3CCCC3)nc2n(CCC)c1=O`: the inhibition was 4.3% (inactive).
As for `CCOC(=O)[C@]12CCCC=C1N(Cc1ccc3c(c1)OCO3)C(=O)[C@H](CC(=O)N1CCN(C(=O)c3ccco3)CC1)C2`, the inhibition is 5.36% (inactive).
In the case of `O=C(O)c1cc2ccccc2c(=O)s1`, the inhibition was 10.5% (inactive).
`O=C(Nc1ccc(S(=O)(=O)N2CCOCC2)cc1)C1CCN(S(=O)(=O)c2ccc(Cl)cc2)CC1`: the inhibition is -0.02% (inactive).
For `O=C1/C(=C\c2ccc([N+](=O)[O-])cc2)CS(=O)(=O)C/C1=C/c1ccc([N+](=O)[O-])cc1`, the inhibition was 76.2% (active).
